Test results taken from PubChem BioAssay (NCI).
The panel holds about 83,000 compounds, 20% with a hit somewhere; the sample as a whole holds those more often.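 Step 1: grow cells in 96-well plates. Step 2: add test compound at a single concentration. Step 3: incubate 48 h. Step 4: record percent growth.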 Active and inactive are the calls of the source. Rule for the calls: active = growth percent below 10; inactive = the rest.

Legend:
Test in all cases: NCI-60 one-dose screen, 48 h (100 = growth as untreated, 0 = no growth, -100 = all killed)
SR leukemia = conditions: 10 µM unless noted
RPMI-8226 leukemia = conditions: 10 µM unless noted
OVCAR-8 ovarian = conditions: 10 µM unless noted
OVCAR-5 ovarian = conditions: 10 µM unless noted
OVCAR-4 ovarian = conditions: 10 µM
SK-OV-3 ovarian = conditions: 10 µM unless noted
IGROV1 ovarian = conditions: 10 µM unless noted
OVCAR-3 ovarian = conditions: 10 µM unless noted
HS 578T breast = conditions: 10 µM unless noted
NCI/ADR-RES ovarian = conditions: 10 µM unless noted
T-47D breast = conditions: 10 µM unless noted
MDA-MB-435 melanoma = conditions: 10 µM unless noted
SW-620 colon = conditions: 10 µM unless noted
MCF7 breast = conditions: 10 µM unless noted
HCT-116 colon = conditions: 10 µM unless noted
HCC-2998 colon = conditions: 10 µM unless noted
KM12 colon = conditions: 10 µM unless noted

Measured: growth

C#CCC(C(=O)OCC)C(=O)OCC
inactive: SR leukemia 99.9% | RPMI-8226 leukemia 102% | OVCAR-8 ovarian 105% | OVCAR-5 ovarian 94.9% | OVCAR-4 ovarian 128% | SK-OV-3 ovarian 99.5% | IGROV1 ovarian 117% | OVCAR-3 ovarian 103% | HS 578T breast 104% | NCI/ADR-RES ovarian 105% | T-47D breast 114% | MDA-MB-435 melanoma 97.8% | SW-620 colon 106% | MCF7 breast 98% | HCT-116 colon 105% | HCC-2998 colon 101% | KM12 colon 106%

COC(=O)[C@@H](NC(=O)NC(=O)NC(=O)CI)C(C)C
inactive: RPMI-8226 leukemia 74.5% | OVCAR-8 ovarian 90.9% | OVCAR-5 ovarian 90.9% | OVCAR-4 ovarian 72.7% | SK-OV-3 ovarian 80.9% | IGROV1 ovarian 101% | HS 578T breast 86.8% | NCI/ADR-RES ovarian 101% | T-47D breast 44.8% | MDA-MB-435 melanoma 90.5% | MCF7 breast 59.9% | HCT-116 colon 75% | HCC-2998 colon 113% | KM12 colon 100%
active: SR leukemia -46.6% | OVCAR-3 ovarian 7.92% | SW-620 colon 9.83%

C/C=C/C1OC23CCCCC2C(C#N)(C(=N)O3)C1(C#N)C#N (stereo unspecified)
inactive: SR leukemia 49.1% | RPMI-8226 leukemia 98.8% | OVCAR-8 ovarian 93.9% | OVCAR-5 ovarian 103% | OVCAR-4 ovarian 95% | SK-OV-3 ovarian 103% | IGROV1 ovarian 96.2% | OVCAR-3 ovarian 90.2% | HS 578T breast 96.9% | NCI/ADR-RES ovarian 104% | T-47D breast 84.9% | MDA-MB-435 melanoma 91.8% | SW-620 colon 92.9% | MCF7 breast 86.2% | HCT-116 colon 94.2% | HCC-2998 colon 109% | KM12 colon 96.3%

Cn1cc(-c2noc(-c3cn(C)c4ncc(Br)cc34)n2)c2cc(Cl)ccc21
inactive: SR leukemia 44.3% | RPMI-8226 leukemia 87.6% | OVCAR-8 ovarian 99.7% | OVCAR-5 ovarian 70.5% | SK-OV-3 ovarian 62.8% | IGROV1 ovarian 54.2% | OVCAR-3 ovarian 44.2% | HS 578T breast 65.8% | NCI/ADR-RES ovarian 58.5% | T-47D breast 31.6% | MDA-MB-435 melanoma 68.3% | SW-620 colon 39.9% | MCF7 breast 65.9% | HCT-116 colon 35.2% | HCC-2998 colon 93.9% | KM12 colon 75.7%
active: OVCAR-4 ovarian -25.7%

Cc1nc(Cl)c2c(n1)N(C)c1ccc(Cl)cc1C(C)C2 (stereo unspecified)
inactive: SR leukemia 83.2% | RPMI-8226 leukemia 66.8% | OVCAR-8 ovarian 95.9% | OVCAR-5 ovarian 101% | OVCAR-4 ovarian 83% | SK-OV-3 ovarian 86.3% | IGROV1 ovarian 92.7% | OVCAR-3 ovarian 98.7% | HS 578T breast 42.5% | NCI/ADR-RES ovarian 95.8% | T-47D breast 71% | MDA-MB-435 melanoma 85.9% | SW-620 colon 86.5% | MCF7 breast 95.6% | HCT-116 colon 80.1% | HCC-2998 colon 98.6% | KM12 colon 92.4%

Cc1ccc2c(n1)C(=O)C(Cl)=C(Nc1ccc(N3CCN(C)CC3)cc1)C2=O
inactive: SK-OV-3 ovarian 89.9% | HS 578T breast 58% | NCI/ADR-RES ovarian 27.6% | HCC-2998 colon 95.3% | KM12 colon 92.1%
active: SR leukemia -5.05% | RPMI-8226 leukemia -32.6% | OVCAR-8 ovarian -62.6% | OVCAR-5 ovarian -7.55% | OVCAR-4 ovarian -100% | IGROV1 ovarian -83.5% | OVCAR-3 ovarian -100% | T-47D breast -61.1% | MDA-MB-435 melanoma -99.1% | SW-620 colon -69.8% | MCF7 breast -61.9% | HCT-116 colon -64.9%

COc1ccc2c(c1)C(C)Cc1c(Cl)nc(C)nc1N2C (stereo unspecified)
inactive: SR leukemia 14.6% | RPMI-8226 leukemia 29.4% | OVCAR-8 ovarian 24.2% | OVCAR-5 ovarian 56.2% | OVCAR-4 ovarian 54.9% | SK-OV-3 ovarian 19.1% | IGROV1 ovarian 55.7% | HS 578T breast 27.3% | T-47D breast 39.6% | SW-620 colon 24.8% | MCF7 breast 19.7% | HCT-116 colon 12.2% | HCC-2998 colon 30.3% | KM12 colon 21%
active: OVCAR-3 ovarian 6.18% | NCI/ADR-RES ovarian 4.74% | MDA-MB-435 melanoma -20.5%

CCN(CC)c1ccc(/C=C/C=C2\NC(=O)NC2=O)cc1
active: NCI/ADR-RES ovarian 3.98% | MDA-MB-435 melanoma -5.48%
inactive: SR leukemia 21.1% | RPMI-8226 leukemia 41% | OVCAR-8 ovarian 36% | OVCAR-5 ovarian 58.1% | OVCAR-4 ovarian 50.5% | SK-OV-3 ovarian 29.1% | IGROV1 ovarian 49.7% | OVCAR-3 ovarian 25.5% | HS 578T breast 50.4% | T-47D breast 31.9% | SW-620 colon 31.2% | MCF7 breast 20.4% | HCT-116 colon 10.1% | HCC-2998 colon 37.2% | KM12 colon 32.4%

CCOC(=O)CCC[P+](c1ccccc1)(c1ccccc1)c1ccccc1
inactive: SR leukemia 59.5% | RPMI-8226 leukemia 41.9% | OVCAR-8 ovarian 82.2% | OVCAR-5 ovarian 95.1% | OVCAR-4 ovarian 81.7% | SK-OV-3 ovarian 98.9% | IGROV1 ovarian 65.8% | OVCAR-3 ovarian 45.9% | HS 578T breast 92.9% | NCI/ADR-RES ovarian 105% | T-47D breast 27.5% | MDA-MB-435 melanoma 60.4% | SW-620 colon 84.7% | MCF7 breast 59.7% | HCT-116 colon 63.4% | HCC-2998 colon 56.3% | KM12 colon 44.7%

CCOC(=O)/C(C#N)=C(\C)CCc1ccccc1
active: HCC-2998 colon -6.07%
inactive: SR leukemia 153% | RPMI-8226 leukemia 61.1% | OVCAR-8 ovarian 103% | OVCAR-5 ovarian 108% | OVCAR-4 ovarian 58.9% | SK-OV-3 ovarian 125% | IGROV1 ovarian 81.2% | OVCAR-3 ovarian 118% | HS 578T breast 98.7% | NCI/ADR-RES ovarian 98.8% | T-47D breast 98.9% | MDA-MB-435 melanoma 110% | SW-620 colon 103% | MCF7 breast 91.9% | HCT-116 colon 87.7% | KM12 colon 113%

COC(=O)C(=Cc1ccccc1[N+](=O)[O-])C(=O)OC
active: SR leukemia -22.3% | RPMI-8226 leukemia -18.6% | OVCAR-3 ovarian -17.9% | HCT-116 colon 6.83%
inactive: OVCAR-8 ovarian 49.8% | OVCAR-5 ovarian 56.6% | OVCAR-4 ovarian 21.6% | SK-OV-3 ovarian 69.7% | IGROV1 ovarian 37.9% | HS 578T breast 34.5% | NCI/ADR-RES ovarian 21.9% | T-47D breast 22.6% | MDA-MB-435 melanoma 15.5% | SW-620 colon 34.7% | MCF7 breast 15.4% | HCC-2998 colon 55.2% | KM12 colon 15.7%

O=C(Nc1ccc(Cl)c(C(F)(F)F)c1)Nc1ccc(-c2cccnc2)cc1N1CCC(CO)CC1
inactive: RPMI-8226 leukemia 12.1% | OVCAR-8 ovarian 26.8% | OVCAR-5 ovarian 39.4% | OVCAR-4 ovarian 43.8% | SK-OV-3 ovarian 32.6% | IGROV1 ovarian 61.4% | OVCAR-3 ovarian 38% | HS 578T breast 34.4% | NCI/ADR-RES ovarian 26.2% | MDA-MB-435 melanoma 15.5% | SW-620 colon 35.5% | MCF7 breast 16.2% | HCT-116 colon 11.8% | HCC-2998 colon 13.9% | KM12 colon 25.7%
active: SR leukemia 2.35% | T-47D breast 5.62%

CCCCCn1sc(=O)n(Cc2ccc(CNC(=O)OCc3ccc4cccc(O)c4n3)cc2)c1=O
inactive: SK-OV-3 ovarian 41.7% | HS 578T breast 10.8% | KM12 colon 11.8%
active: SR leukemia 4.06% | RPMI-8226 leukemia -14.6% | OVCAR-8 ovarian 8.91% | OVCAR-5 ovarian -42.3% | OVCAR-4 ovarian -50.6% | IGROV1 ovarian -85.9% | OVCAR-3 ovarian -84.5% | NCI/ADR-RES ovarian -11.6% | T-47D breast -47.3% | MDA-MB-435 melanoma -70.1% | SW-620 colon -48.5% | MCF7 breast 0.802% | HCT-116 colon -76.9% | HCC-2998 colon 5.53%

C#CCOc1ccc(C2=NN(CC3CC3)C3N=C(Cl)c4ncn(CC5CC5)c4N23)cc1OCC#C (stereo unspecified)
inactive: SR leukemia 65.7% | RPMI-8226 leukemia 73.7% | OVCAR-8 ovarian 71.6% | OVCAR-5 ovarian 96.6% | OVCAR-4 ovarian 71.3% | SK-OV-3 ovarian 73.8% | IGROV1 ovarian 67.8% | OVCAR-3 ovarian 90.4% | HS 578T breast 79.4% | NCI/ADR-RES ovarian 85.3% | T-47D breast 28.2% | MDA-MB-435 melanoma 80.8% | SW-620 colon 91.8% | MCF7 breast 78.8% | HCT-116 colon 80.5% | HCC-2998 colon 119% | KM12 colon 46.6%

Cn1cc(-c2noc(-c3cn(C)c4ncc(F)cc34)n2)c2cc(Cl)ccc21
active: OVCAR-4 ovarian -50.6%
inactive: SR leukemia 34.5% | RPMI-8226 leukemia 67% | OVCAR-8 ovarian 48.7% | OVCAR-5 ovarian 61.9% | SK-OV-3 ovarian 87.8% | IGROV1 ovarian 51.7% | OVCAR-3 ovarian 19.7% | HS 578T breast 47% | NCI/ADR-RES ovarian 67.9% | T-47D breast 14% | MDA-MB-435 melanoma 68.5% | SW-620 colon 47.4% | MCF7 breast 38.5% | HCT-116 colon 44.5% | HCC-2998 colon 97% | KM12 colon 61.1%

CN(Cc1cccc(C(F)(F)F)c1)C(=O)[C@@H](CC(=O)N1CCC(N2CCCCC2)CC1)N1C(=O)[C@@H](N2C(=O)OC[C@@H]2c2ccccc2)[C@H]1/C=C/c1ccccc1
inactive: SR leukemia 54.3% | RPMI-8226 leukemia 66.9% | OVCAR-8 ovarian 93.2% | OVCAR-5 ovarian 104% | OVCAR-4 ovarian 74.2% | SK-OV-3 ovarian 86.2% | IGROV1 ovarian 89.6% | OVCAR-3 ovarian 92.9% | HS 578T breast 61% | NCI/ADR-RES ovarian 99.2% | T-47D breast 76.3% | MDA-MB-435 melanoma 73.1% | SW-620 colon 93.2% | MCF7 breast 65.4% | HCT-116 colon 85.2% | HCC-2998 colon 91.9% | KM12 colon 102%

COc1ccc2nc3cc(Cl)ccc3c(Nc3ccc(O)cc3)c2c1
inactive: RPMI-8226 leukemia 68.6% | OVCAR-8 ovarian 68.5% | OVCAR-5 ovarian 104% | OVCAR-4 ovarian 90.4% | SK-OV-3 ovarian 93.3% | IGROV1 ovarian 71.3% | OVCAR-3 ovarian 83% | HS 578T breast 76.2% | NCI/ADR-RES ovarian 71.2% | T-47D breast 80% | MDA-MB-435 melanoma 96% | SW-620 colon 49.1% | MCF7 breast 24.6% | HCT-116 colon 53.1% | HCC-2998 colon 62.1% | KM12 colon 63.5%
active: SR leukemia -22.2%

COc1ccc(C(=O)CSc2nccc(Nc3ccc(C(=O)O)cc3)n2)cc1
inactive: SR leukemia 91.4% | RPMI-8226 leukemia 109% | OVCAR-8 ovarian 94.8% | OVCAR-5 ovarian 103% | OVCAR-4 ovarian 108% | SK-OV-3 ovarian 99.1% | IGROV1 ovarian 91.8% | OVCAR-3 ovarian 100% | HS 578T breast 84.4% | NCI/ADR-RES ovarian 103% | T-47D breast 102% | MDA-MB-435 melanoma 106% | SW-620 colon 95.6% | MCF7 breast 101% | HCT-116 colon 95.7% | HCC-2998 colon 104% | KM12 colon 101%
